Compound activity deposited in PubChem BioAssay by National Center for Advancing Translational Sciences (NCATS).
Rab9 promoter act – activates the Rab9 promoter; Huh7 Rab9 promoter-luciferase reporter, luminescence, 24 h; Potency, µM (highest dose often 9.22 µM), inactives show at the highest dose activation, negative = inhibition, hits mostly activators; 320,000 compounds, 2.8% hits; AID 485297; further: % of control where 0% means no effect; nearly all actives have a fitted effect of over 60% in size
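Huh7 cells stably carrying Rab9 promoter–luciferase reporter, plated 1500 cells/well, compound added after 2 h and incubated 24 h at 37 °C; luciferase luminescence then read after 10 min with detection reagent.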
SMN2 splice up – SMN2 splice variant enhancement. HEK293 SMN2-luciferase splicing reporter, luminescence, 30-36 h. Potency, µM (doses to about 46.1 µM), without a hit: top-dose activity change, positive = activation, actives largely listed as activators. 210,000 compounds, 2.8% hits. AID 1458; further: % of control where 0% means no effect; nearly all actives have a fitted effect of over 55% in size
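HEK293 cells carry an SMN2 […]–luciferase reporter in which exon 7 inclusion puts luciferase in frame. Cells were plated 10-12 h before compound addition, then incubated 30-36 h at 37C. ONE-Glo luminescence was read; sodium butyrate at 4.5 mM final served as control.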
FLuc modulator – inhibits or activates purified firefly luciferase, miR-21 counter-screen; P08659; purified FLuc, Km substrates, luminescence inhibition; Potency, µM (highest dose often 57.5 µM), for the others: at the highest dose activity change, negative = inhibition, actives largely listed as inhibitors; 360,000 compounds, 6.9% hits; AID 588342;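 further: plate controls were vehicle for no effect and reference inhibitor for full effect; nearly all actives have a fitted effect of over 55% in size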
Target sequence (P08659 whole entry, looked up): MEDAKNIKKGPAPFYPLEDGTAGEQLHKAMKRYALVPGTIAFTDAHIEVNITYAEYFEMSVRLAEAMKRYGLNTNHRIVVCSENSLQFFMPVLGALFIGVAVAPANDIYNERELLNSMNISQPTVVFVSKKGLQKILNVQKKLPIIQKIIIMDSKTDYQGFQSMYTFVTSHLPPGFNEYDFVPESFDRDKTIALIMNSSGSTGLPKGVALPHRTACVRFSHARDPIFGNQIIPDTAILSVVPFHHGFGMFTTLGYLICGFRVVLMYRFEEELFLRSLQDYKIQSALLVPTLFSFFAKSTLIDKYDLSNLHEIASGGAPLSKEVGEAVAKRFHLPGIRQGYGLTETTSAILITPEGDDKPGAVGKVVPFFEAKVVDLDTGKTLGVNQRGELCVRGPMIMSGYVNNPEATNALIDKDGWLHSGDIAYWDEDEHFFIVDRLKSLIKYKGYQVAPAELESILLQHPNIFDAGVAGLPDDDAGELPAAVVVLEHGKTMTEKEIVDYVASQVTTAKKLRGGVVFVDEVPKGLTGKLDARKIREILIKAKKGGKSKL
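Purified P. pyralis luciferase, 10 nM final, with Km-level 10 uM D-luciferin and 10 uM ATP in 50 mM Tris acetate pH 7.5, 10 mM Mg acetate, 0.01% Tween-20, 0.05% BSA; 6-point qHTS titration about 60 µM downward; luminescence read.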
NPC1 prom act – activators of NPC1 promoter; Huh7 NPC1 promoter luciferase reporter, 24 h; 320,000 compounds, 2.4% hits; Potency, µM (doses to about 9.22 µM), without a hit: at the top dose activation, actives largely listed as activators; further: % of control where 0% means no effect; nearly all actives have a fitted effect of over 60% in size
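Luminescence read-out of NPC1 promoter-driven luciferase in stably transfected Huh7 cells; compounds delivered in DMSO and left 24 h at 37C, 5% CO2, qHTS titration format.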
uPA surface inh – blocks generation of uPA at the cell surface. cell surface uPA generation assay, qHTS. Potency, µM (series often up to 38.3 µM), for the others: at the highest dose activity change, negative = inhibition, actives largely listed as inhibitors. 330,000 compounds, 0.31% hits; active means well fitted inhibition curve with a large enough effect; inconclusive means small, poorly fitted or top-dose-only effect; inactive means no such curve, though single readings can be large or run the other way; tested in mouse RAW 264.7 cells; further: on the % scale 0 is the no-effect control and ±100 the full control effect; nearly all actives have a fitted effect of over 55% in size
ELG1 genotoxic – induces genotoxicity in HEK293T cells with luciferase-tagged ELG1 | HEK293T ELG1-luciferase reporter, luminescence, 16 h | Potency, µM (titrated, usually from 46 µM), without a hit: at the highest dose activity change, positive = activation, hits mostly activators | 330,000 compounds, 1.3% hits | AID 504466; further: % of control where 0% means no effect; nearly all actives have a fitted effect of over 60% in size
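After overnight (16 hr) compound treatment at 37 °C, ELG1-luciferase HEK293T cells were lysed with ONE-Glo; luminescence quantified 30 min later at room temperature.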
Numbers without * were called inactive; ? = inconclusive; nt = no result shown; [ ] = dose if it differs, or a comment. Compounds with a hit are over-represented: about 7.3% of the library has one in this group of screens. Unless noted, the call rests on the fitted dose curve; in most records, active means well fitted curve in the direction sought with a large enough effect; inconclusive means small, poorly fitted or top-dose-only effect, or another doubt; inactive means no such curve, though single readings can be large; an effect the other way counts as inactive or inconclusive. Potency means the concentration at half of the fitted maximal effect.

SMILES	Rab9 promoter act	SMN2 splice up	FLuc modulator	NPC1 prom act	uPA surface inh	ELG1 genotoxic
CCCCN(C)c1ncnc2c1cnn2-c1cccc(Cl)c1	nt	nt	2.69µM*	nt	nt	nt
N=C1/C(=C/c2ccc(-c3cccc(C(=O)O)c3)o2)C(=O)N=C2SC=C(c3ccccc3)N12	25.0%	16.7%	23.9µM*	0.1%	13.1%	1.8%
COc1ccc(CCN2C(=O)c3[nH]nc(-c4ccccc4O)c3C2c2ccccc2)cc1 (centres undefined)	nt	-9.0%	2.9%	nt	nt	nt
CC(C)(C)C(=O)NC(=S)Nc1cccc(C(=O)O)c1	0.794µM*	nt	19µM*	2.82µM*	5.0%	?
Cc1cc(F)ccc1NC(=O)CCS(=O)(=O)c1cccc2nsnc12	nt	-9.8%	-1.4%	nt	nt	nt
O=C(CCc1nc2ccccc2s1)c1ccccc1	?	23.5%	15.1µM*	27.5%	11.8%	12.8%
O=c1[nH]cccc1-c1nc2ccccc2[nH]1	29.4%	nt	?	?	-5.7%	?
Cc1ccc(/C=C2\Oc3cc(OCC(=O)NN)ccc3C2=O)o1	-5.1%	nt	2.13µM*	0.7%	4.6%	0.2%
O=C(COC(=O)c1ccc[nH]c1=O)NCCc1ccc(Cl)cc1Cl	0.501µM*	nt	10.7µM*	0.398µM*	-4.2%	?
Cc1ccnc(NC(=O)Nc2ccc(F)cc2)c1	0.562µM*	12.6µM*	1.9µM*	1.41µM*	1.7%	?
Cc1ccc(NC(=O)c2oc3ccccc3c2NC(=O)Cc2ccccc2)cc1	nt	4.4%	1.8%	nt	nt	nt
C/C(=N/N=C(\C)c1ccccc1O)c1ccccc1O	14.8%	nt	?	?	7.4%	?
CCC(=O)Nc1cccc(-n2nnnc2SCC(=O)c2ccc(C)c(C)c2)c1	16.7%	-9.9%	15.1µM*	16.9%	2.2%	11.6%
O=C(NCCc1ccccc1)c1ccc(CSc2nc3ccncc3n2Cc2cccc(F)c2)cc1	nt	1.4%	-13.1%	nt	nt	nt
Cc1ccc(OC(=O)c2oc3ccc(F)cc3c2C)c(C)c1	8.2%	16.9%	7.57µM*	22.5%	?	13.6%
O=C(CN1C(=O)NC(Cc2c[nH]c3ccccc23)C1=O)Nc1ccc(F)cc1F (centres undefined)	nt	nt	nt	nt	2.4%	1.4%
COc1cc(/C=C(\C#N)c2nc3c(s2)CCCC3)ccc1O	?	22.4µM*	6.01µM*	?	nt	11.2µM*
CC1=C(C(=O)Nc2ccccc2Br)C2(CCC(C)CC2)OC1=O (centres undefined)	nt	-8.5%	-7.1%	nt	nt	nt
CC(=O)Oc1ccc2nc(/C=C/c3ccccc3)oc(=O)c2c1	3.7%	nt	1.07µM*	-5.0%	-9.9%	2.8%
CCOc1ccc(C(=O)Nc2ccc3oc(-c4ccc5ccccc5c4)nc3c2)cc1	nt	-8.1%	-1.1%	nt	nt	nt
C/C(=N\NC(=O)c1ccc(Br)cc1)c1cccnc1	?	nt	13.5µM*	26.3%	-4.6%	?
O=C(Nc1nc(-c2cccs2)cs1)c1ccco1	3.16µM*	12.6µM*	8.49µM*	3.98µM*	?	10.3µM*
CC(C)n1nnnc1SCC(=O)Nc1ccc2c(c1)OCCO2	?	nt	16.9µM*	3.16µM*	nt	?
O=c1cc(-c2ccc(O)c(O)c2)oc2cc(O)c([C@@H]3O[C@H](CO)[C@@H](O)[C@H](O)[C@H]3O)c(O)c12	nt	nt	nt	nt	10.7%	2.3%
COc1ccc(/C=C2\SC(=S)N(CCC(=O)NC3CCCC3)C2=O)cc1OC	-1.5%	nt	-3.1%	-3.9%	-0.4%	-2.3%
SMILES	Rab9 promoter act	SMN2 splice up	FLuc modulator	NPC1 prom act	uPA surface inh	ELG1 genotoxic
CSc1ccccc1NC(=O)Nc1ccc(F)c(Cl)c1	15.5%	5.7%	12µM*	15.6%	nt	2.4%
Cc1ccc(C)c(N2CCN(C(=O)C(C)n3nc(C)c4sc5ccccc5c4c3=O)CC2)c1 (centres undefined)	nt	nt	15.1µM*	nt	nt	nt
CC(=O)c1ccc(OCc2cc(C(=O)NC3CCCCC3)no2)cc1	3.98µM*	nt	?	3.55µM*	-2.3%	-6.1%
O=C(Nn1c(O)c(C=C2N=c3ccccc3=N2)sc1=S)c1ccccc1Cl	-0.9%	-2.9%	15.1µM*	-0.8%	nt	-0.8%
COc1cccc(CN2C(=O)c3ccccc3Sc3ccc(C(=O)N(C)Cc4ccccc4)cc32)c1	nt	-11.0%	3.8%	nt	nt	nt
Cc1cccc(NC(=O)CSc2nc(=O)n(Cc3ccncc3)c3c2CCC3)c1C	nt	nt	-1.5%	nt	nt	nt
CCC(C)[C@H](N)c1nnc(SCc2ccc(Cl)c(Cl)c2)o1 (some centres undefined)	nt	-12.9%	0.6%	nt	nt	nt
CCCC(=O)Nc1cc(-c2nnc3c4ccccc4c(C)nn23)ccc1C	nt	7.1%	-13.5%	nt	nt	nt
CC(C)CN1C(=O)c2ccc(C(=O)Nc3ccc(O)cc3C(=O)O)cc2C1=O	11.7%	nt	6.01µM*	-2.6%	9.7%	-2.0%
O=C(c1ccccn1)N1CCCC(N2CCN(c3ccc(F)cc3)CC2)C1 (centres undefined)	3.8%	nt	0.8%	-3.0%	-1.1%	-0.2%[9.26 µM]
O=C(O)c1cc(-c2ccccc2)nn1Cc1ccccc1	nt	1.4%	?	nt	nt	nt
O=C(NC1CCCCC1)c1ccc(Cn2c(SCc3cccc(F)c3)nc3cccnc32)cc1	nt	nt	-13.8%	nt	nt	nt
CCOC(=O)c1ccc(CSc2nnc(N)s2)cc1	?	?	16.9µM*	?	-3.7%	23.1µM*
COc1ccc(C(=O)Nc2cccc(OCc3cc(=O)n4c5c(sc4n3)CCCC5)c2)cc1	nt	0.4%	?	nt	nt	nt
O=C(O)c1ccccc1-c1ccccc1C(=O)Nc1cccc(-c2nc3ccccc3o2)c1	-3.8%	nt	8.49µM*	-0.2%	-5.9%	5.8%
CC(=O)CSc1nc2c(c(=O)[nH]c(=O)n2C)n1Cc1cccc(Br)c1	-0.1%	nt	1.2%	-1.5%	-9.0%	20.6µM*
COc1ccccc1N(/N=C1\Sc2ccccc2C1=O)C(C)=O	4.47µM*	nt	12µM*	25.5%	?	0.92µM*
Cc1ccc(-c2nc(S(=O)(=O)c3ccc(C)cc3)c(SCC(=O)NC3CCCCC3)o2)cc1	nt	1.9%	-2.2%	nt	nt	nt
Cc1ccc(CNc2ccc3c(c2)ncn3C(C)C)cc1	2.82µM*	nt	6.01µM*	2.24µM*	1.5%	9.2µM*
O=C(O)CSCc1cn2cc(Cl)ccc2n1	-5.2%	18.5%	-17.5%	-2.4%	0.8%	-4.7%
O=C(COC(=O)c1ccco1)Nc1ccc2c(c1)OCCO2	0.6%	-1.2%	2.39µM*	-3.0%	1.7%	1.0%
C/C(=N\NC(=O)c1ccccc1)c1ccc2c(c1)OCO2	2.82µM*	26.8%	15.1µM*	?	nt	18.4µM*
